Hits are enriched below; roughly 7.9% of the tested compounds scored in any of these assays.
FMDV inh: antivirals against foot and mouth disease virus; FMDV antiviral cell-based qHTS; Potency, µM (top dose mostly 57.9 µM), for inactives: at the top dose activity change, negative = inhibition, actives largely listed as inhibitors; actives 1.2% (n = 410,000); calls by dose curve; tested in HEK293T cells; note: read-out not given here; potency is the fitted concentration of half-maximal effect; nearly all actives have a fitted effect of over 45% in size
MARV entry inh: Marburg virus entry inhibition; Marburg virus pseudotyped entry inhibition, cell reporter; Potency, µM (doses to about 37.8 µM), inactives show top-dose activity change, negative = inhibition, most hits filed as inhibitors; actives 1.8% (n = 300,000); calls by dose curve; tested in HEK293 cells; note: potency is the fitted concentration of half-maximal effect
HCMV inh: blocks human cytomegalovirus replication; HFF cells, HCMV-luciferase reporter, 72 h; active compounds read low; activity change, negative = inhibition, % at 57.5 µM; actives 4.5% (n = 410,000); in the data active = activity change below about -60%; inconclusive = no clear call, values can overlap the other calls; inactive = above about -39%
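Inhibition of viral replication was scored as loss of reporter luminescence in HFFs infected with HCMV-luciferase (MOI 1 PFU/cell) for 72 h; compounds tested at 2 doses, normalized to buffer and Salinomycin controls.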
Lassa entry inh: blocks Lassa virus binding to or entry into cells. Lassa virus pseudotype entry inhibition, cell reporter. Potency, µM (titrated, usually from 37.9 µM), inactives show at the highest dose activity change, negative = inhibition, most hits filed as inhibitors. actives 1.2% (n = 300,000); calls by dose curve; tested in HEK293 cells; note: potency is the fitted concentration of half-maximal effect; nearly all actives have a fitted effect of over 50% in size
HCV inhibitor: HCV inhibition. Huh7.5.1 HCVcc-Cre infection, luciferase reporter, 44 h. Potency, µM (highest dose often 41.8 µM), inactives show at the highest dose activity change, negative = inhibition, most hits filed as inhibitors. actives 3.4% (n = 340,000). AID 651820; active = well fitted inhibition curve with a large enough effect; inconclusive = small, poorly fitted or top-dose-only effect, or another doubt; inactive = no such curve, though single readings can be large or run the other way; note: potency is the fitted concentration of half-maximal effect
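After 44 h co-culture of compound, cells and HCVcc-Cre (~0.5 moi), substrate is added for 15 min at room temperature and luciferase measured over 15 sec. Cells were seeded at 1,000/well and pre-cultured 4 h.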
* hit, by the source's call; ? = inconclusive; . = no result given; + = active, no number; [ ] = remark or other dose. % is set by controls: 0 for no effect and ±100 for the full control effect.

SMILES	FMDV inh	MARV entry inh	HCMV inh	Lassa entry inh	HCV inhibitor
Cc1cc(C(=O)CSc2nnc(-c3ccco3)o2)c(C)n1C	19%	-18%[46.1 µM]	-16	9%	11µM*
Cc1cccc(-n2ncc3c(N4CCN(c5ccccc5)CC4)ncnc32)c1	?	.	+	-47%[46.1 µM]	.
Nc1nc(SCc2ccc(Br)cc2)c2ncn(C3OC(CO)C(O)C3O)c2n1 (configuration not stated)	19%	-3%[46.1 µM]	-61*	4%[46.1 µM]	-13%
O=c1[nH]c2ccccc2c2ccccc12	-3%	?	16	15%	14µM*
COc1ccc2c(CNCCc3ccc(SC)cc3)c(C(=O)O)n(Cc3ccc(F)cc3)c2c1	-18%	.	-74*	?	.
CC(=O)OCC(=O)Nc1ccc([N+](=O)[O-])cc1Cl	-8%	?	-13	27%[46.1 µM]	13%
CCOC(=O)CC1CCCCN1C(=O)c1cc(COc2cccc3cnccc23)on1 (configuration not stated)	2.8µM*	.	-87*	.	2.2µM*
CCc1nnc2c3ccccc3nc(Nc3cc(C)cc(C)c3)n12	-24%	?	-17	-25%[46.1 µM]	.
CCOC(=O)C1CCN(C(=O)CCCCn2c(=O)[nH]c3ccccc3c2=O)CC1	-2%	0%	-79*	-29%	-10%
COc1ccc(C2=Nc3ccccc3NC(=O)C2N(C(=O)c2ccnc3ccccc23)c2ccccc2)cc1 (configuration not stated)	-15%	.	-82*	.	.
CCC(C)NCCCOc1ccc(Cl)cc1C(C)(C)C (configuration not stated)	-2%	?	-10	8%	-26%
CCOC(=O)c1ccc(NC(=O)NCc2ccccc2OC)cc1	11%	-17%[46.1 µM]	-4	.	11µM*
CC(=O)c1cccc(NC(=O)C2Cc3c(-c4ccccc4Oc4ccccc4)ccnc3O2)c1 (configuration not stated)	?	.	-66*	.	.
Cc1nc2cc(NC(=O)[C@@H]3C[C@@H](Sc4ccccn4)CN3Cc3ccccc3F)ccc2s1	10%	.	.	.	.
COc1cccc(C(=O)Nc2c3c(nn2-c2ccc(Cl)cc2)CS(=O)(=O)C3)c1OC	4%	-23%[46.1 µM]	?	?	-21%
CCOC(=O)N1CCC(NS(=O)(=O)c2cc(Br)cc3c2N(C(=O)CC)CC3)CC1	-12%	?	-105*	?	-27%
Oc1c(Cl)c(Cl)c2ncccc2c1Cl	-22%	?	-9	5%[46.1 µM]	3%
CCc1ccc(NC(=O)C2CCN(S(=O)(=O)c3ccc4c(c3)NC(=O)C(C)S4)CC2)cc1 (configuration not stated)	-9%	?	-97*	?	8.9µM*
Cc1cccc(C(=O)NC(=S)NNC(=O)c2ccc(Cl)cc2)c1	?	?	-84*	?	?
O=C(Nc1ccc(Cl)cc1)c1ccc(S(=O)(=O)N2CCOCC2)cc1	9%	?	-40	-14%[46.1 µM]	-9%
Cc1ccc2c(C)c(C(=O)Nc3ccc(S(=O)(=O)Nc4onc(C)c4C)cc3)oc2c1	-11%	5%[46.1 µM]	-30	-11%[46.1 µM]	0.5µM*
COc1ccccc1-c1cc(-c2ccccc2)nc(SC(C(N)=O)c2ccccc2)c1C#N (configuration not stated)	-16%	15µM*	?	?	?
COc1ccc(NC2c3ccccc3C(=O)N2c2ccccn2)cc1 (configuration not stated)	-27%	.	-80*	.	-1%
CN=c1scc(C)n1/N=C/c1ccc(O)c(O)c1O	-24%	?	-5	1%	-17%
Cc1cnc(-n2ncc(C(=O)N(CCO)C(C)C)c2-c2cccs2)nc1-c1ccc(F)cc1	22%	.	.	.	.
SMILES	FMDV inh	MARV entry inh	HCMV inh	Lassa entry inh	HCV inhibitor
c1ccc(Cn2ncc3c(N4CCN(C(c5ccccc5)c5ccccc5)CC4)ncnc32)cc1	?	?	-23	?	?
Cc1ccc(N2C(=O)NC(=O)/C(=C/c3cnc(-c4ccccc4)nc3)C2=O)cc1C	-11%	14%	57	17%	5%
CC(C)Oc1ccc(C(=O)Nc2cc(S(=O)(=O)N3CCOCC3)ccc2N2CCOCC2)cc1	13%	?	17	13µM*	?
CCOc1cccc(/C=N/NC(=O)c2cc(-c3cccn3C)n[nH]2)c1O	13%	?	-38	22µM*	11µM*
Nc1ccc(-c2nc3c(Cl)cc(N)cc3[nH]2)cc1	4µM*	?	?	11µM*	?
CCc1nc2ccc(C(=O)N3CCN(C(=O)c4ccco4)CC3)cn2c1N(C)C(=O)Nc1ccccc1OC	-20%	.	6	.	.
